{
  "source": "PubChem BioAssay (Tox21)",
  "note": "The source made the active and inactive calls. Calls come from the whole dose curve. % is set by controls: 0 for no effect and ±100 for the full control effect.",
  "data": [
    {"molecular_target": "Gonadotropin-releasing hormone receptor (Homo sapiens) (UniProt P30968)", "sequence (P30968 whole entry, looked up)": "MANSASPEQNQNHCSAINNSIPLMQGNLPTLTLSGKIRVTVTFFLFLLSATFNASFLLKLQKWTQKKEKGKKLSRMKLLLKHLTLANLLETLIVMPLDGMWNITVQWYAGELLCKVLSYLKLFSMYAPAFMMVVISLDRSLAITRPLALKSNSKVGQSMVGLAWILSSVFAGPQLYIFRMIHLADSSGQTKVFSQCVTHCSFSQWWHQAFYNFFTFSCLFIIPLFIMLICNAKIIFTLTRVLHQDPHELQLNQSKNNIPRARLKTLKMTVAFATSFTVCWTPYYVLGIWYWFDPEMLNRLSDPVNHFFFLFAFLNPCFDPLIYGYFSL", "experiment": "Human gonadotropin-releasing hormone receptor (GnRHR) small molecule agonists, calcium flux assay in GnRHR-HEK293 cells (AID 1920063); note: nearly all actives have a fitted effect of over 35% in size", "settings": "calcium flux fluorescence, agonist mode; series mostly up to 57.6 µM; activity change: at the top concentration", "text": "National Center for Advancing Translational Sciences [NCATS]\nDivision of Preclinical Innovation [DPI]\nU.S. Environmental Protection Agency [EPA]\nNational Institutes of Environmental Health Sciences [NIEHS]\nNational Toxicology Program [NTP]\nU.S. Food and Drug Administration [FDA]\nGonadotropin-releasing hormone receptor (GnRHR) is a G-protein-coupled receptor (GPCR) and acts (through phospholipase C) to increase intracellular inositol trisphosphate and then release intracellular calcium stores. Cell-based GnRHR-Hek293 calcium influx assay is using HEK293 cells that have been genetically engineered to express the human GnRHR, which activity can be measured by calcium signaling. A compound/drug can activate (agonist) GnRHR that can be monitored by levels of intracellular calcium.\nGnRHR-HEK293 cells developed by Codex Corp contain human GnRHR reporter gene, which was stably integrated into HEK 293 cells. The compound activation can be detected by fluorescence intensity via calcium flux assay. This cell line has been used to screen the Tox21 10K compound library to identify GnRHR agonists.\nGnRHR-Hek293 cells were dispensed at 1500cells/4uL/well in 1536-well black wall/clear bottom plates using a multidrop dispenser. After the assay plates were incubated at a 37 C/5% CO2 incubator for 18 hours, 4 uL of Calcium Dye Solution was added to each well. The plates were incubated at 37 C for 1 hour. For agonist mode, 23 nL of compounds dissolved in DMSO, positive controls or DMSO only was transferred to the assay plate by a pin tool station. The fluorescence intensity in the plates was measured using FDSS 7000EX kinetic plate reader with a filter set of Ex/Em=480/540 for 3 min at 1 sec intervals. Each test compound was measured at 15 concentrations and in triplicates.", "values": [
      {"smiles": "CCN1CCOCC1", "activity change": "1.21% (inactive)"},
      {"smiles": "CCCCO", "activity change": "-0.518% (inactive)"},
      {"smiles": "CC/C=C\\CCCCCCCCCCOC(C)=O", "activity change": "-0.782% (inactive)"},
      {"smiles": "CN(C)C(=O)COC(=O)Cc1ccc(OC(=O)c2ccc(N=C(N)N)cc2)cc1", "activity change": "0.412% [at 26.4 µM, active compounds read high] (inactive)"},
      {"smiles": "O=C(c1ccc(F)cc1)C1CCN(CCn2c(=S)[nH]c3ccccc3c2=O)CC1", "activity change": "-0.0184% [at 26.4 µM, active compounds read high] (inactive)"},
      {"smiles": "C#Cc1cccc(Nc2ncnc3cc(OCCOC)c(OCCOC)cc23)c1", "activity change": "-1.02% [at 26.4 µM, active compounds read high] (inactive)"},
      {"smiles": "CC(=O)SCc1ccco1", "activity change": "-0.0873% (inactive)"},
      {"smiles": "CCc1c2c(nc3ccc(OC(=O)N4CCC(N5CCCCC5)CC4)cc13)-c1cc3c(c(=O)n1C2)COC(=O)[C@]3(O)CC", "activity change": "1.77% [at 26.4 µM, active compounds read high] (inactive)"},
      {"smiles": "CO[C@H]1C=CO[C@@]2(C)Oc3c(C)c(O)c4c(O)c(c5c(c4c3C2=O)=NC2(CCN(CC(C)C)CC2)N=5)NC(=O)/C(C)=C\\C=C/[C@H](C)[C@H](O)[C@@H](C)[C@@H](O)[C@@H](C)[C@H](OC(C)=O)[C@@H]1C", "activity change": "3.55% (inactive)"},
      {"smiles": "CC(C)NCC(O)COc1cccc2[nH]ccc12", "note": "(stereo not given)", "activity change": "-0.355% [at 26.4 µM, active compounds read high] (inactive)"},
      {"smiles": "OCCOc1cccc(OCCO)c1", "activity change": "-0.0651% (inactive)"},
      {"smiles": "CCCC(C)CC", "note": "(stereo not given)", "activity change": "0.409% (inactive)"},
      {"smiles": "CCCCCCCCCCCCSC#N", "activity change": "-0.356% (inactive)"},
      {"smiles": "CCC(C(=O)NC(=O)NC(C)=O)c1ccccc1", "note": "(stereo not given)", "activity change": "-2.88% [at 26.4 µM, active compounds read high] (inactive)"},
      {"smiles": "CC(O)C1CCCCC1", "note": "(stereo not given)", "activity change": "-0.207% (inactive)"},
      {"smiles": "O=C1c2c(O)ccc(O)c2C(=O)c2c(NCCNCCO)ccc(NCCNCCO)c21", "activity change": "-0.0633% [at 26.4 µM, active compounds read high] (inactive)"},
      {"smiles": "Clc1nc2ccccc2nc1Cl", "activity change": "-0.0065% (inactive)"},
      {"smiles": "NNc1nc(-c2ccccc2)cs1", "activity change": "-1.91% (inactive)"},
      {"smiles": "CCNC(=O)NCc1cccc(Cl)c1", "activity change": "-0.418% [at 26.4 µM, active compounds read high] (inactive)"},
      {"smiles": "CCCC(=O)OCC", "activity change": "2.08% (inactive)"},
      {"smiles": "NC1=NCC2c3ccccc3Cc3ccccc3N12", "note": "(stereo not given)", "activity change": "-1.18% [at 26.4 µM, active compounds read high] (inactive)"},
      {"smiles": "COC(=O)CC(C)=O", "activity change": "1.55% (inactive)"},
      {"smiles": "C=C(C)C(=O)OC", "activity change": "0.0118% (inactive)"},
      {"smiles": "COC(=O)CC(C)CCC=C(C)C", "note": "(stereo not given)", "activity change": "-1.64% (inactive)"},
      {"smiles": "CCn1nc(C)c2c1C(=O)NCC(c1ccc(O)cc1)=N2", "activity change": "1.17% (inactive)"},
      {"smiles": "CCc1cc2cc(OC)c(OC)cc2c(Cc2ccccc2)n1", "activity change": "5.76% [at 26.4 µM, active compounds read high] (inactive)"},
      {"smiles": "COc1cc(OC)c2ccc(=O)oc2c1", "activity change": "-0.0181% (inactive)"},
      {"smiles": "COC(C(=O)O)c1ccccc1", "note": "(stereo not given)", "activity change": "-0.338% (inactive)"},
      {"smiles": "CCCCc1ccc2nc(NC(=O)OC)[nH]c2c1", "activity change": "-0.106% [at 26.4 µM, active compounds read high] (inactive)"},
      {"smiles": "NO", "activity change": "0.101% (inactive)"},
      {"smiles": "CCCCCC(C)O", "note": "(stereo not given)", "activity change": "-0.116% (inactive)"},
      {"smiles": "CC(C)OC(=O)OCOP(=O)(CO[C@H](C)Cn1cnc2c(N)ncnc21)OCOC(=O)OC(C)C", "activity change": "0.639% [at 26.4 µM, active compounds read high] (inactive)"},
      {"smiles": "CCCCCCCCCC[N+](C)(CCCCCCCCCC)CCC[Si](OC)(OC)OC", "activity change": "-0.798% (inactive)"},
      {"smiles": "CCC(=O)C1CC(C(C)C)CC=C1C", "note": "(stereo not given)", "activity change": "-0.741% (inactive)"},
      {"smiles": "CC(C)NCC(O)c1cc(O)cc(O)c1", "note": "(stereo not given)", "activity change": "10.3% [at 26.4 µM, active compounds read high] (inactive)"},
      {"smiles": "c1cc(CCCc2ccncc2)ccn1", "activity change": "0.171% (inactive)"},
      {"smiles": "Cc1cccc(Br)c1", "activity change": "-1.92% (inactive)"},
      {"smiles": "N#Cc1ccc(C(c2ccc(C#N)cc2)n2cncn2)cc1", "activity change": "3.79% [at 26.4 µM, active compounds read high] (inactive)"},
      {"smiles": "CN(C)c1ccncc1", "activity change": "0.911% (inactive)"},
      {"smiles": "CC(=O)O[Si](C)(OC(C)=O)OC(C)=O", "activity change": "0.931% (inactive)"}
    ]}
  ]
}
